The text below walks through data of PubChem BioAssay (NCI).

Structures are written as SMILES. Compounds without any hit were thinned out: in the full panel of roughly 83,000, 20% have a hit.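 96-well plates, one dose, 48 hours. Percent growth reported; active if below 10.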 Values without a mark were called inactive. The source made the active and inactive calls.

Among the test systems are HCT-15 colon; HT29 colon; SNB-75 CNS; SNB-19 CNS; U251 CNS; PC-3 prostate; SK-MEL-5 melanoma; UACC-62 melanoma; LOX IMVI melanoma; SK-MEL-28 melanoma.
Holding throughout (experiment): NCI-60 one-dose screen, 48 h (100 = growth as untreated, 0 = no growth, -100 = all killed)
Common to all, as to settings: 10 µM unless noted

Turning to `Nc1nc2c(c3ncccc13)C(c1ccc(Cl)c(Cl)c1)Cc1ncccc1-2` (centres undefined), the growth in the assay with HCT-15 colon is 18.2%; with HT29 colon it was 6.39% (active); with SNB-75 CNS, 16.4%; in the assay with SNB-19 CNS it was 32.1%; in the assay with U251 CNS, 16.9%; with PC-3 prostate, 19.5%. Besides, the growth is 19.8% in the assay on SK-MEL-5 melanoma, 26.6% with UACC-62 melanoma, 28% in the assay with LOX IMVI melanoma and 49.2% with SK-MEL-28 melanoma.

Regarding `COCCCNc1nc(NC(=O)c2ccc(F)cc2C)cc(-c2cccnc2)n1`, the growth in the assay on HCT-15 colon is 109%; in the assay with HT29 colon, 105%; in the assay on SNB-75 CNS it was 91.7%; in the assay on SNB-19 CNS, 89.9%; in the assay on U251 CNS it was 87.6%; with PC-3 prostate, 95.9%. Also, the growth with SK-MEL-5 melanoma is 104%; in the assay on UACC-62 melanoma it was 85.7%; in the assay with LOX IMVI melanoma, 112%; in the assay with SK-MEL-28 melanoma, 107%.

Turning to `CN(C)c1ccc(C2Nc3ccccc3-n3cccc32)cc1` (centres undefined), the growth with HCT-15 colon is 89.7%; with HT29 colon, 99.9%; with SNB-75 CNS, 107%; with SNB-19 CNS it was 94.7%; in the assay with U251 CNS, 95.6%; with PC-3 prostate, 66.4%. Besides, the growth is 93.2% in the assay with SK-MEL-5 melanoma, 79% with UACC-62 melanoma, 103% in the assay with LOX IMVI melanoma and 107% in the assay on SK-MEL-28 melanoma.

Take `COc1ccc2nc3cc(Cl)ccc3c(N3CCN(c4ccnc(N5CCOCC5)n4)CC3)c2c1`: the growth is 8.96% (active) in the assay with HCT-15 colon; -18.2% (active) in the assay with HT29 colon; 66.8% in the assay with SNB-75 CNS; 95.5% in the assay with SNB-19 CNS; 64.2% in the assay with U251 CNS; 67.2% in the assay with PC-3 prostate. Besides, the growth with SK-MEL-5 melanoma was 88.4%; with UACC-62 melanoma, 91.9%; in the assay with LOX IMVI melanoma it was -59% (active); in the assay on SK-MEL-28 melanoma it was 35.9%.

Regarding `CCOC(=O)c1c2c(n3ccc(NC(=O)CCN(CC)CC)cc13)C(=O)c1ncccc1C2=O`, the growth is 50.3% in the assay on HCT-15 colon; 38.4% in the assay with HT29 colon; 33% with SNB-75 CNS; 53.3% with SNB-19 CNS; 53.2% with U251 CNS; 61.1% with PC-3 prostate. The growth in the assay on SK-MEL-5 melanoma is 45.1%; with UACC-62 melanoma, 50.8%; in the assay on LOX IMVI melanoma, 10.3%; in the assay on SK-MEL-28 melanoma it was 88.8%.

Take `COc1ccc(C2Nc3ccccc3-n3cccc32)cc1` (centres undefined): the growth in the assay with HCT-15 colon is 92.9%; with HT29 colon, 108%; in the assay on SNB-75 CNS, 105%; with SNB-19 CNS it was 97.8%; with U251 CNS, 98%; in the assay on PC-3 prostate, 71.7%. Further, the growth in the assay on SK-MEL-5 melanoma is 93.1%; in the assay with UACC-62 melanoma it was 81.9%; in the assay with LOX IMVI melanoma it was 97.3%; in the assay on SK-MEL-28 melanoma, 106%.

With `CC(=O)N1CC(Nc2ccc(OC(F)(F)F)cc2)=CC1=O`, the growth with HCT-15 colon was 30.8%; with HT29 colon, 7.79% (active); in the assay with SNB-75 CNS it was 9.15% (active); in the assay with SNB-19 CNS, 42.3%; with U251 CNS, 28.6%; in the assay on PC-3 prostate it was 30.6%. For the same compound, the growth in the assay on SK-MEL-5 melanoma was 21.2%; in the assay on UACC-62 melanoma, 39.1%; in the assay on LOX IMVI melanoma, 43.7%; with SK-MEL-28 melanoma it was 56.5%.

As for `CSc1nc(NCCCNc2ccnc3cc(Cl)ccc23)cc(-c2ccccc2)n1`, the growth with HCT-15 colon was 46.2%; in the assay with HT29 colon it was 9.09% (active); in the assay on SNB-75 CNS, 56.9%; with SNB-19 CNS, 91.9%; in the assay on U251 CNS it was 53.3%; in the assay with PC-3 prostate, 59.9%. Besides, the growth is 52.6% in the assay on SK-MEL-5 melanoma, 91% in the assay on UACC-62 melanoma, 31.2% in the assay with LOX IMVI melanoma and -52.2% (active) with SK-MEL-28 melanoma.

With `COc1ccc2nc3cc(Cl)ccc3c(N3CCN(c4nccc(NCc5ccccc5)n4)CC3)c2c1`, the growth with HCT-15 colon is 47.5%; with HT29 colon, 52.7%; in the assay on SNB-75 CNS, 69.2%; with SNB-19 CNS, 96%; in the assay with U251 CNS, 69%; in the assay with PC-3 prostate it was 78.7%. For the same compound, the growth in the assay on SK-MEL-5 melanoma is 84%; in the assay with UACC-62 melanoma it was 85.2%; in the assay with LOX IMVI melanoma, 31.3%; with SK-MEL-28 melanoma, 80.7%.

In the case of `COc1ccc2nc3cc(Cl)ccc3c(N3CCN(c4nccc(Nc5ccccc5)n4)CC3)c2c1`, the growth in the assay on HCT-15 colon was 33.8%; with HT29 colon, 54%; in the assay with SNB-75 CNS it was 52.8%; in the assay on SNB-19 CNS, 85.2%; in the assay with U251 CNS, 58.5%; in the assay on PC-3 prostate, 55.9%. Moreover, the growth is 80.4% in the assay with SK-MEL-5 melanoma, 78.9% in the assay on UACC-62 melanoma, 44.3% with LOX IMVI melanoma and 83.5% in the assay on SK-MEL-28 melanoma.

Take `O=c1ccc2cc3ccccc3cc2[nH]1`: the growth was 109% with HCT-15 colon; 101% with HT29 colon; 82.2% in the assay on SNB-75 CNS; 104% with SNB-19 CNS; 95.5% with U251 CNS; 105% in the assay on PC-3 prostate. Besides, the growth was 80.8% in the assay with SK-MEL-5 melanoma, 66.4% with UACC-62 melanoma and 124% with SK-MEL-28 melanoma.

In the case of `Cn1cc(-c2csc(-c3cn(C)c4ncccc34)n2)c2ccccc21`, the growth is 26.5% with HCT-15 colon; 6.11% (active) in the assay on HT29 colon; -4.48% (active) in the assay on SNB-75 CNS; 42.4% in the assay on SNB-19 CNS; 25.1% in the assay with U251 CNS; 35.7% in the assay on PC-3 prostate. Besides, the growth is 32.6% in the assay on SK-MEL-5 melanoma, 47% in the assay on UACC-62 melanoma, 36.8% with LOX IMVI melanoma and 61.4% in the assay on SK-MEL-28 melanoma.

As for `COc1cnc2c(c1)C(=O)c1c-2n(CCCN2CCN(C)CC2)c(=O)c2cc([N+](=O)[O-])ccc12`, the growth in the assay on HCT-15 colon was -61.2% (active); with HT29 colon, -79.4% (active); with SNB-75 CNS, -93.2% (active); in the assay with SNB-19 CNS, -20.6% (active); in the assay with U251 CNS, -81.2% (active); in the assay on PC-3 prostate, 4.16% (active). Also, the growth was -97.5% (active) in the assay with SK-MEL-5 melanoma, -77.9% (active) with UACC-62 melanoma, -90.7% (active) with LOX IMVI melanoma and -80.6% (active) in the assay on SK-MEL-28 melanoma.
